Compounds with a hit are over-represented: about 7.5% of the library has one in this group of screens.
ELG1 genotox: qHTS screen for small molecules that induce genotoxicity in human embryonic kidney (HEK293T) cells expressing luciferase-tagged ELG1. HEK293T ELG1-luciferase reporter, luminescence, 16 h. Potency, µM (series often up to 46 µM), for inactives: at the highest dose activity change, positive = activation, actives largely listed as activators. actives 1.3% (n = 330,000); note: % of control where 0% means no effect; nearly all actives have a fitted effect of over 60% in size
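Luminescence read-out: rising ELG1-luciferase signal, reflecting elevated ELG1 protein under genetic stress, flags genotoxic compounds. Cells were treated for 16 hr at 37 °C before ONE-Glo detection.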
FLuc modulator: qHTS profiling assay for firefly luciferase inhibitor/activator using purifed enzyme and Km concentrations of substrates (counterscreen for miR-21 project); Luciferin 4-monooxygenase (Photinus pyralis), P08659; purified FLuc, Km substrates, luminescence inhibition; Potency, µM (doses to about 57.5 µM), without a hit: at the top dose activity change, negative = inhibition, usual class: inhibitors; actives 6.9% (n = 360,000);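 note: plate controls were vehicle for no effect and reference inhibitor for full effect; nearly all actives have a fitted effect of over 55% in size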
Target sequence (P08659 whole entry, looked up): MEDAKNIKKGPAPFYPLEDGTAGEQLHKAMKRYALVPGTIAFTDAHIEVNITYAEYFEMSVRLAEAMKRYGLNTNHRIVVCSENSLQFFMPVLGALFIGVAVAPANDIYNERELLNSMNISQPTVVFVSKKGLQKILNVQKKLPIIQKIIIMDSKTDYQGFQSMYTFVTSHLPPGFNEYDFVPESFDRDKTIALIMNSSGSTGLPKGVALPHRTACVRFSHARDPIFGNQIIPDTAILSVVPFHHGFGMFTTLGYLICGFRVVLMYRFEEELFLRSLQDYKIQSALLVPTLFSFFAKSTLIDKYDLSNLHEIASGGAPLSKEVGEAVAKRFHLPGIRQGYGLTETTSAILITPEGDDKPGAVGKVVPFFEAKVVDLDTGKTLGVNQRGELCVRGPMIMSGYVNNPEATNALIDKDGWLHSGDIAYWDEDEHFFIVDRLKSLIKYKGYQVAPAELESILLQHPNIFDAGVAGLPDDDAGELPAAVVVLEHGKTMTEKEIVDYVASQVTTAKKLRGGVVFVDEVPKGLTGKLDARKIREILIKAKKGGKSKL
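Biochemical qHTS of compounds, final roughly 60 µM downward over six points, against 10 nM purified firefly luciferase using Km concentrations of substrates (10 uM D-luciferin, 10 uM ATP) in Tris acetate pH 7.5 buffer; luminescence output.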
NPC1 promoter act: qHTS Assay for NPC1 Promoter Activators. actives 2.4% (n = 320,000). Huh7 NPC1 promoter luciferase reporter, 24 h. Potency, µM (titrated, usually from 9.22 µM), for the others: at the highest dose activation, most hits filed as activators. AID 485313, 2010; note: % of control where 0% means no effect; nearly all actives have a fitted effect of over 60% in size
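Compounds in DMSO were transferred onto Huh7 NPC1-luciferase reporter cells pre-incubated 2 h; after 24 h at 37 °C, Amplite reagent was dispensed and luminescence recorded 10 min later.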
Luc counter: Counterscreen for Luciferase (Kinase-Glo TM) Inhibition; Kinase-Glo luciferase, ATP luminescence, 8 min; Potency, µM (highest dose often 38.3 µM), for inactives: at the highest dose activity change, negative = inhibition, actives largely listed as inhibitors; actives 0.28% (n = 200,000); note: % is set by controls: 0 for no effect and ±100 for the full control effect; nearly all actives have a fitted effect of over 60% in size
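Compound is pinned into ATP-containing buffer (10 uM ATP, imidazole pH 7.2, 7 mM MgCl2). Kinase-Glo luciferase reagent is then added. Light output is recorded following an 8-min room-temperature incubation.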
SMN2 splice up: qHTS Assay for Enhancers of SMN2 Splice Variant Expression; HEK293 SMN2-luciferase splicing reporter, luminescence, 30-36 h; AID 1458, 2008; Potency, µM (top dose mostly 46.1 µM), without a hit: at the top dose activity change, positive = activation, actives largely listed as activators; actives 2.8% (n = 210,000); note: % of control where 0% means no effect; nearly all actives have a fitted effect of over 55% in size
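HEK293 cells carry an SMN2 […]–luciferase reporter in which exon 7 inclusion puts luciferase in frame. Cells were plated 10-12 h before compound addition, then incubated 30-36 h at 37C. ONE-Glo luminescence was read; sodium butyrate at 4.5 mM final served as control.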
Rab9 prom act: qHTS Assay for Rab9 Promoter Activators. Potency, µM (doses to about 9.22 µM), for the others: at the highest dose activation, negative = inhibition, usual class: activators. AID 485297, 2010. Huh7 Rab9 promoter-luciferase reporter, luminescence, 24 h. actives 2.8% (n = 320,000); note: % of control where 0% means no effect; nearly all actives have a fitted effect of over 60% in size
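Quantitative HTS format; Huh7 Rab9-luciferase reporter cells (1500/well) receive compound 2 h post-plating, incubate 24 h at 37 °C, then get luciferase reagent for 10 min before luminescence reading.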
* = called active by the depositor; ? = inconclusive; . = not tested or not shown. Calls come from the whole dose curve; as a rule, active = well fitted curve in the direction sought with a large enough effect; inconclusive = small, poorly fitted or top-dose-only effect, or another doubt; inactive = no such curve, though single readings can be large; an effect the other way counts as inactive or inconclusive. Potency is the fitted concentration of half-maximal effect.

SMILES	ELG1 genotox	FLuc modulator	NPC1 promoter act	Luc counter	SMN2 splice up	Rab9 prom act
Cc1cc(C(=O)O)c(C)n1-c1ccccc1	1%	5%	4%	2%	-10%	-1%
O=C(NCCc1ccccc1F)c1cccc2cccnc12	?	17µM*	3.2µM*	.	.	1.8µM*
c1ccc2c(c1)oc1c(Nc3ccc(CN4CCOCC4)cc3)ncnc12	2.1µM*	8.5µM*	2.2µM*	1%	-92%	?
CCC(C)NC(=O)CSc1nnc(-c2cc(-c3ccc(C)cc3)nc3ccccc23)n1N (stereo not drawn)	-5%	11µM*	-1%	-5%	-5%	0%
CC1CCCN(Cc2c(O)ccc3c2O/C(=C\c2ccco2)C3=O)C1 (stereo not drawn)	0%	1%	2%	2%	8%	-5%
C=CCc1cccc2cc(C(=O)Nc3cccc(C(=O)O)c3)c(=O)oc12	9%	12µM*	?	.	.	?
O=c1ccnc(S/C=C/c2ccccc2)[nH]1	13%	19µM*	?	-24%	16%	16%
Cc1ccc2oc(C(=O)N(Cc3cccc(F)c3)C3CCS(=O)(=O)C3)c(C)c2c1 (stereo not drawn)	.	-3%	.	.	-13%	.
COc1cccc(/C=N/NC(=O)c2cc3c(OC)cccc3[nH]2)c1OC	-3%	21µM*	2%	1%	1%	-8%
CCN(CC)C(=O)CSc1nc(N)c2c3c(sc2n1)CC(C)CC3 (stereo not drawn)	16%	1.9µM*	17%	-2%	10%	19%
Cc1ccc(-c2cc(C(=O)N(C)Cc3cnn(C)c3C)c3cc(Br)ccc3n2)cc1	-12%	11µM*	2%	1%	-20%	17%
Cc1ccc(NC(=O)c2cnccn2)nc1	0%	9.5µM*	23%	.	.	10%
CCOC(=O)c1c(-c2ccccc2)csc1NC(=O)c1cc(-c2cccc(OC)c2)on1	.	-5%	.	.	4%	.
C#CCCCCCCCCCCCc1ccco1	.	.	.	-1%	-3%	.
Cc1ccc(CNC(=O)Cn2c(=O)n(-c3ccc(C)c(F)c3)c(=O)c3sc4ccccc4c32)cc1	.	-2%	.	.	3%	.
CC(C)(O)C#Cc1ccc(C(=O)NCCC(=O)O)s1	1%	8%	0%	0%	7%	-6%
Cc1coc2cc3oc(=O)c(CC(=O)N4CCCCC4)c(C)c3cc12	.	-1%	.	.	-3%	.
O=c1c(Cl)c(NCCCO)cnn1-c1nc2ccccc2[nH]1	16µM*	12µM*	?	11µM*	?	?
COc1ccc(CCNC(=O)CSCc2nc(-c3ccc(OC)c(OC)c3)oc2C)cc1OC	.	-6%	.	.	-9%	.
CNC(=S)NNc1nncc2ccccc12	5%	0%	-2%	1%	22%	-2%
O=C(COc1ccccc1)NNC1=NS(=O)(=O)c2ccccc21	4%	24µM*	-2%	5%	-5%	17%
CCOC(=O)c1c(C)[nH]c(C)c1S(=O)(=O)N1CCCC(C(=O)Nc2ccc(C)c(N(C)C)c2)C1 (stereo not drawn)	.	-12%	.	.	.	.
Cc1cccc(OCCSc2nnc(-c3cccs3)o2)c1	.	-17%	.	.	.	.
COc1ccc(S(=O)(=O)Nc2cccc(-c3ccc(N4CCC(C)CC4)nn3)c2)c(OC)c1	.	2.7µM*	.	.	.	.
N#Cc1c(N2CCCC2)nsc1-c1ccccc1	?	15µM*	?	.	.	?
SMILES	ELG1 genotox	FLuc modulator	NPC1 promoter act	Luc counter	SMN2 splice up	Rab9 prom act
O=c1oc2ccccc2cc1-c1cn2cccnc2n1	?	4.3µM*	1µM*	?	4.5µM*	0.56µM*
COc1cccc(N2CCN(S(=O)(=O)c3cn(C)c(C)n3)CC2)c1	.	0%	.	.	.	.
Cc1cccc(CC(=O)Nc2cccc(-c3nc4cccnc4s3)c2)c1	.	-2%	.	.	.	.
COc1ccc(NC(=S)NC(=O)c2ccccc2Cl)cc1	-11%	?	27%	-1%	.	?
CCCN1CCN(CC2=C(C(=O)OCC)C(c3ccc(Cl)cc3)NC(=O)N2)CC1 (stereo not drawn)	.	2%	.	.	7%	.
c1ccc(OCc2nnc(-c3ccccc3)o2)cc1	?	17µM*	?	0%	13µM*	4µM*
COc1ccc(-c2nc(-c3ccccn3)no2)cc1	?	0.095µM*	0.1µM*	0.89µM*	.	0.04µM*
COc1cc(C(=O)Nc2cc(C)c(O)c(-c3nc4ccccc4s3)c2)cc(OC)c1OC	.	-11%	.	.	14%	.
COc1ccc(/C(C)=N/Nc2nncc3ccccc23)cc1	?	1.3µM*	1.6µM*	.	.	0.71µM*
Cc1ccc2nc(-c3ccccc3)cc(C(=O)N3CCN(S(=O)(=O)c4c(C)noc4C)CC3)c2c1	-7%	5.4µM*	5%	.	.	6%
COc1ccc(C(=O)N/N=C\c2ccoc2)cc1	?	19µM*	?	.	.	26%
COc1ccccc1N1CCN(S(=O)(=O)c2c(C)sc3ncn(CC(=O)Nc4ccccc4F)c(=O)c23)CC1	.	0%	.	.	9%	.
O=c1c2ccccc2nc(COc2ccccc2)n1/N=C/c1cc([N+](=O)[O-])ccc1O	0%	19µM*	12%	-2%	-37%	11%
CN(C)c1ccc(N=Nc2cccc(F)c2)cc1	0.65µM*	0.24µM*	2µM*	.	.	3.5µM*
Cc1cc(C)c(C)c(N=Nc2nc3ccccc3n2C)c1C	?	11µM*	11%	-9%	-41%	19%
CN(C)C(=O)CSc1nnc(C23CC4CC(CC(C4)C2)C3)o1	9.2µM*	?	?	0%	?	3.2µM*
CCCn1cnc2cc(NC(=O)c3cccs3)ccc21	12%	11µM*	?	-12%	16µM*	2.8µM*
CCCCNC(=S)NNC(=O)c1cc(-c2ccncc2)nc2ccccc12	0%	9.5µM*	-1%	.	.	6%
CCc1nnc(SCC(=O)Nc2cccc(C(F)(F)F)c2)c2cc3oc(C)cc3n12	.	2%	.	.	.	.
O=C(N/N=C/c1ccc[nH]1)c1sc2ccccc2c1Cl	17%	7.6µM*	-8%	-8%	-24%	-8%
COc1ccccc1OCc1cc(-c2ccccc2)no1	?	9.5µM*	3.5µM*	-2%	13µM*	2.5µM*
CCCCOc1ccc(-c2nnc(-c3cc[n+](C)cc3)o2)cc1	-2%	-1%	2%	-1%	.	-3%
O=C(CCSc1ccc(Cl)cc1)N1CCN(c2ncccn2)CC1	?	19µM*	?	-8%	8%	25%
O=C(CSc1ncccn1)N1CCN(S(=O)(=O)c2ccccc2)CC1	0%	-1%	3%	.	.	-4%
